# Compound activity: PubChem, ICCB-Longwood Screening Facility, Harvard Medical School
# Mtb MenB inh: M. tuberculosis MenB inhibitors, primary screen, biochemical, absorbance | 1,4-dihydroxy-2-naphthoyl-CoA synthase (Mycobacterium tuberculosis (strain ATCC 25618 / … | 100,000 tested, 0.43% active | AID 540299, 2011 | MenB enzyme assay, absorbance read-out | inhibition, % (concentration not given with the values); in the data active = inhibition above about 21%, passing the limit was not always enough
# Target sequence (P9WNP5 whole entry, looked up): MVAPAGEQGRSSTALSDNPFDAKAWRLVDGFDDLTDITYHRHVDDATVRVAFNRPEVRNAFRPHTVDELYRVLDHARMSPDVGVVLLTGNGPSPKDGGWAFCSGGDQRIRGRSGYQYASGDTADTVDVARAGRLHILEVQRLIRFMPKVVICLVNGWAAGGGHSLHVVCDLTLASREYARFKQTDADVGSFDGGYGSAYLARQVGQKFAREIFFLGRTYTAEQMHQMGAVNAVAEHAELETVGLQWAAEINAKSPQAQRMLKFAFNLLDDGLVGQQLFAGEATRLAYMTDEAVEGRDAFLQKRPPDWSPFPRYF
# Polio RdRp inh: poliovirus RdRp elongation inhibitors, primary screen, biochemical, fluorescence polarization, total intensity; 150,000 tested, 0.66% active; AID 588519, 2011; % elongation, % (compound at 16.7 µg/mL); Genome polyprotein (Poliovirus type 1 (strain Mahoney)), P03300; poliovirus polymerase elongation; active compounds read low; in the data active = % elongation below about 90%
# Mtb MbtI inh: MbtI salicylate synthase inhibitors, primary screen, biochemical, fluorescence intensity. AID 493033, 2011. inhibition, % (concentration not given with the values). purified MbtI enzyme, fluorescence intensity read-out. P9WFX0. 100,000 tested, 0.89% active; in the data active = inhibition mostly above about 56%, no sharp cut-off; inactive = mostly below about 77%
# Numbers without * were called inactive; i = inactive; · = no result shown. Most compounds without a hit are left out; they make up all but 1.5% or so of the library.
SMILES,Mtb MenB inh,Polio RdRp inh,Mtb MbtI inh
N#CSC(C#N)Cc1ccccc1 (stereo unspecified),19.3,98.0,82.9*
Cc1nc2ccccn2c(=O)c1NC(=O)C(C)C,-0.9,105.0,2.1
COC(=O)Nc1sc(C)cc1C(=O)OC,2.8,99.0,-3.2
Clc1ccc(-c2cn3c4ccccc4nc3n2CCCNC2CCCCC2)cc1,-39.2,99.0,-21.9
CCSC1=C(C#N)C(=O)NC(c2ccc(O)cc2)S1 (stereo unspecified),-17.3,101.0,28.1
O=c1c2ccccc2nc(-c2ccco2)n1-c1nccs1,41.6*,101.0,26.9
N#C/C(=C/C=C/c1ccc(-c2cc(Cl)ccc2Cl)o1)C(N)=S,-21.0,105.0,71.3
COc1cccc(NC(=O)Nc2cn(C)c(=O)c3ccccc23)c1,-14.4,85.0*,-29.2
CC1CCN(CCCNC(=O)c2cn(C)c3ccc(S(=O)(=O)N(C)C4CCCCC4)cc3c2=O)CC1,·,108.0,·
COc1cc(C(=O)O)cc2c1OC(C)C2 (stereo unspecified),-16.2,104.0,-2.4
CCOc1ccc(/C=C/C(=O)Nc2sc3c(c2C(=O)OC)C(C(=O)OC)CC3)cc1 (stereo unspecified),·,79.0*,·
O=C(CCC(=O)c1ccc(Cl)cc1)OC1CCCCC1=O (stereo unspecified),-14.4,66.0*,-11.6
COc1cccc(NC(=O)CNCC(O)c2ccccc2)c1 (stereo unspecified),-17.9,99.0,-6.0
COc1cc(-c2nnc(-c3ccc(N4CCOCC4)cc3)o2)cc(OC)c1OC,-6.0,101.0,89.8
CCn1c(CCc2nnc(SCC(=O)c3ccccc3)n2CC)nnc1SCC(=O)c1ccccc1,-15.0,104.0,-9.9
CC1OS(=O)OC1(c1ccccc1)c1ccccc1 (stereo unspecified),-16.2,89.0*,·
CCCC1=Nc2cc(C(=O)NC3CCCC3)ccc2Sc2ccccc21,-13.4,104.0,-3.0
O=C(Cn1nnc(-c2cccc(F)c2)n1)N1CCCC1c1ccc2c(c1)OCCO2 (stereo unspecified),-6.7,104.0,-8.0
CC12CC(C)(C)C(C#N)(C(N)=C1C#N)C(=C(C#N)C#N)N2 (stereo unspecified),-14.6,83.0*,5.2
CCCC(=O)c1ccc2[s+]c3ccccc3[n+](CCCN(C)C)c2c1,-37.7,89.0*,·
CSc1nc2c(=S)[nH]c(=S)[nH]c2s1,-94.9,82.0*,55.4*
N#CC(=S)Nc1ccc(F)cc1,-9.0,85.0*,6.8
O=C1Cc2cc(C(=O)CSc3nnc(-c4ccoc4)c(-c4ccoc4)n3)ccc2N1,0.3,97.0,18.0
CC(C)n1nnnc1SCC(=O)c1ccc(F)cc1,27.8*,101.0,0.1
NC(=O)c1cc(S(=O)(=O)NCc2ccccc2)cs1,·,-12.0*,·
SMILES,Mtb MenB inh,Polio RdRp inh,Mtb MbtI inh
O=c1[nH]c(=S)[nH]nc1-c1ccc(F)c(F)c1,-15.9,98.0,100.5*
Cc1noc(C)c1CC(=O)N(CC1CCCO1)c1nc(-c2ccc(Br)cc2)cs1 (stereo unspecified),-24.9,105.0,11.8
CCOc1ccc2c(c1)C(C)=CC(C)(C)N2C(=O)Cn1cnc2c1c(=O)n(C)c(=O)n2C,-17.5,108.0,-8.1
CCc1ccc(-c2nc(=S)n(CN3CCN(S(=O)(=O)c4cccs4)CC3)[nH]2)cc1,-23.1,104.0,52.2
Cc1cc(C(=O)COC(=O)CSc2nc3ccccc3o2)c(C)n1C,-8.1,96.0,9.9
O=c1[nH][nH]c(=S)n1Cc1ccccc1,-9.9,103.0,35.1
CSc1ccccc1NC(=O)c1noc2c1CC(C(C)(C)C)CC2 (stereo unspecified),-26.5,104.0,2.0
Cc1ccc(N2C(=O)CSC2/C=C/c2ccccc2)cc1 (stereo unspecified),-13.1,120.0,·
CC(=O)Oc1cccc(/C=C2\N=C(c3ccccc3Br)OC2=O)c1,2.3,99.0,26.2
COCCNC(=O)CCC(=O)NNc1nc2ccccc2c2nc(C)nn12,·,30.0*,·
CCOC(=O)C(Sc1nc2c(c(=O)[nH]1)CCCC2)c1ccccc1 (stereo unspecified),-9.5,·,73.7*
Cc1cccc(NS(=O)(=O)c2ccc3[nH]c(=O)cc(C)c3c2)c1,-34.1,·,35.4
CCOc1cc(CNCC(c2ccc(OC)cc2)N2CCCCC2)ccc1OC(C)C(=O)N(C)C (stereo unspecified),49.3*,99.0,-10.7
O=c1nc2n(c3ccccc13)C(c1ccccc1)C(O)=C2c1nc2ccccc2[nH]1 (stereo unspecified),-11.5,99.0,16.6
CN(C)CCC(=O)c1ccc(Br)cc1,-6.4,102.0,69.0*
COc1cc(NC(=O)CCCSc2nc(-c3ccco3)cc(C(F)(F)F)n2)cc(OC)c1OC,·,102.0,·
CCn1cc(C(=O)N(Cc2ccc(N(C)C)cc2)Cc2ccco2)c(=O)c2ccc(C)nc21,-12.7,102.0,-4.5
CN1C(=O)C(=Cc2ccc(O)cc2)C(=O)N(C)C1=S,-140.6,100.0,24.2
CCCCS(=O)(=O)c1nc2c(cc1C#N)CCCC2,-11.7,100.0,37.9
O=C(Nc1ccccc1)C(=S)N1CCOCC1,-35.6,82.0*,·
NC(=O)c1c(NC(=O)/C=C/c2cccs2)sc2c1CCCC2,-43.2,99.0,52.9*
CC1=C/C(=N/OC(=O)c2ccccc2)C=CC1=O,-46.9,102.0,0.1
CC(=O)Nc1ccc2c(COC(=O)Cc3coc4cc5c(cc34)CCC5)cc(=O)oc2c1,-31.4,104.0,102.3
O=C(NCCc1ccccc1)c1cnc(N2CCCC2)nc1,-6.5,100.0,9.3
O=c1c2ccccc2sn1-c1nc2ccccc2s1,-25.6,99.0,37.2
SMILES,Mtb MenB inh,Polio RdRp inh,Mtb MbtI inh
O=C(CSc1nc2c(c(=O)[nH]1)CSC2)c1ccc(Cl)cc1,1.5,101.0,82.0*
O=C(O)C1C2C=CC(C2)C1C(=O)NCc1cccs1 (stereo unspecified),22.7*,99.0,-16.6
CCOC(=O)/C(C#N)=C\N1CCOCC1,-1.0,102.0,11.1
COC(=O)c1ccc(C2NC(=O)NC3=C2C(=O)CC(C)(C)C3)cc1 (stereo unspecified),10.5,105.0,-3.0
c1ccc(CC2CCN(c3ncnc4c3oc3ccccc34)CC2)cc1,1.2,101.0,106.2
COc1ccc(C(=O)Nc2nc(-c3ccc(C#N)cc3)cs2)c(OC)c1,-10.6,100.0,8.6
COc1cc2c(cc1OC)CC(C(=O)O)NC2 (stereo unspecified),32.3*,103.0,-2.5
CCOc1ccc(/C=C/C(=O)Nc2sc3c(c2C(=O)OC)CCCC3)cc1,·,106.0,·
O=C(Nc1ccc(-n2cnnn2)cc1)c1cccc(S(=O)(=O)N2CCc3ccccc3C2)c1,-3.3,96.0,-22.8
O=C(O)C1C2C=CC(C2)C1C(=O)N1CCN(Cc2ccccc2)CC1 (stereo unspecified),-28.2,80.0*,-1.1
Cc1nn(CCO)c(N)c1C1(O)C(=O)N(C)c2ccccc21 (stereo unspecified),-26.2,103.0,-0.5
COc1cc(/C=C2\SC(=O)N(C)C2=O)ccc1OCC(=O)O,-16.7,102.0,-1.2
Cc1noc(C)c1C(=O)NCCC12CC3CC(CC(C3)C1)C2,-19.4,99.0,8.8
Nc1ccc(C(=O)Nc2ccccc2)cc1,-21.9,99.0,17.0
Cc1nn(C)c2c1S(=O)(=O)N=C(N1CCOCC1)S2,-10.5,81.0*,3.5
CCOC(=O)c1c(-c2cccs2)csc1NC(=O)C1CC=CCC1C(=O)O (stereo unspecified),13.6,102.0,6.2
CC(C)c1ccccc1NN,11.5,79.0*,·
O=C(CC(NC1CC1)C(=O)O)c1ccc(Cl)cc1 (stereo unspecified),34.8*,104.0,·
CC1NC(=S)N(c2ccc(C(C)C)cc2)C1=O (stereo unspecified),-33.8,105.0,12.2
